Data taken from PubChem BioAssay (EPA / NIEHS).
Where a structure was tested more than once in an assay, its records may differ in their call. The source made the active and inactive calls. The calls were made as follows: active = hit-call score of the fitted dose curve at least 0.9, where 1 is the maximum; inactive = score below 0.9.

Read-out: CD40, CD40 (gene 958)
Experiment: BSK_SAg_CD40: BioMAP Diversity Plus: SAg Assay for CD40 Biomarker Activity (AID 2283088)
Conditions: primary human HUVEC with PBMC; actives raise or lower the signal
Description: BSK_SAg is a cell-based, multiplexed-readout assay that uses umbilical vein endothelium and peripheral blood mononuclear cells, a human vascular primary cell co-culture, with measurements taken at 24 hours after chemical dosing in a 96-well plate.BSK_SAg_CD40 is one of 10 assay component(s) measured or calculated from the BSK_SAg assay. It is designed to make measurements of enzyme-linked immunosorbent assay, a form of binding reporter, as detected with fluorescence intensity signals by Enzyme-linked immunosorbent assay technology.Data from the assay component BSK_SAg_CD40 was analyzed into 1 assay endpoint. This assay endpoint, BSK_SAg_CD40, was analyzed with bidirectional fitting relative to DMSO as the negative control and baseline of activity. Using a type of binding reporter, gain or loss-of-signal activity can be used to understand changes in the signaling as they relate to the gene CD40. Furthermore, this assay endpoint can be referred to as a primary readout, because this assay has produced multiple assay endpoints where this one serves a signaling function. To generalize the intended target to other relatable targets, this assay endpoint is annotated to the cytokine intended target family, where the subfamily is inflammatory factor.
The levels of cell surface (or secreted, indicated by the prefix "s") biomarker endpoints were measured by ELISA. Overt cytotoxicity to cells in confluent adherent cultures (all systems other than the BT system) was assessed by measuring total protein levels using sulforhodamine B (SRB) staining in parallel cultures at the time of biomarker measurements, indicated as SRB endpoints. For proliferation assays for adherent cell types, individual cell types are cultured at sub-confluence and relative cell numbers quantified by SRB staining at time points optimized for each system (48 h: 3C and CASM3C systems; 72 h: BT and HDF3CGF systems; 96 h: SAg system). SRB was performed by staining cells with 0.1% SRB after fixation with 10% TCA and reading wells at 560 nm.Viability and proliferation of PBMC (T cells) was quantified by Alamar Blue reduction for the SAg and BT systems. For PBMC viability (referred to as PBMC Cytotoxicity within the assay endpoint names), cells were plated (75,000/well in a 96-well plate) and then chemical samples added for 1 h before addition of activators, SEB and TSST-1 (20 ng/mL final concentration each). Cells were incubated for 90 h. Then, Alamar Blue (20 uL/well) (Invitrogen, Cat DAL1100) was added for 6 h, and the plates were read with a fluorescence microplate reader at 546/580 nm (excitation/emission). For PBMC proliferation, cells were plated and activated as above but incubated for only 16 h prior to addition of Alamar Blue. Plates were read after 6 h.

| SMILES | AC50 | outcome |
| --- | --- | --- |
| ClC1=C(Cl)C2(Cl)C3C(Cl)C(Cl)CC3C1(Cl)C2(Cl)Cl (stereo not given) | 24.4 µM (active) |  |
| CCCCc1ccccc1 |  | inactive |
| C=CC(=O)OCC(CC)(COC(=O)C=C)COC(=O)C=C | 2.12 µM (active) |  |
| Cc1ccc(N)cc1N |  | inactive |
| CCOC(=O)c1ccccc1C(=O)OCC |  | inactive |
| Nc1ccc(Cl)cc1 |  | inactive |
| OCC1CO1 (stereo not given) |  | inactive |
| NC(=O)C(F)(F)C(F)(F)F |  | inactive |
| O=P1(N(CCCl)CCCl)NCCCO1 (stereo not given) |  | inactive |
| O=S(=O)(F)C(F)(F)C(F)(F)C(F)(F)C(F)(F)C(F)(F)C(F)(F)C(F)(F)C(F)(F)F |  | inactive |
| OCC(F)(F)OC(F)(F)C(F)(F)OC(F)(F)C(F)(F)OC(F)(F)CO | 30 µM (active) | inactive |
| FC(F)(F)C(F)(C(F)(F)F)C(F)(F)C(F)(F)CC1CO1 (stereo not given) |  | inactive |
| O=c1ssc(Cl)c1Cl | 5.44 µM (active) |  |
| Cc1ccc([N+](=O)[O-])cc1C |  | inactive |
| c1ccc2c(c1)sc1ccccc12 |  | inactive |
| ClC(Cl)c1ccccc1 |  | inactive |
| CCOP(=S)(OCC)SCSc1ccc(Cl)cc1 | 9.34 µM (active) |  |
| OCC(F)(F)OC(F)(F)C(F)(F)OC(F)(F)C(F)(F)OC(F)(F)F | 41.6 µM (active) | inactive |
| CCCN(CCC)c1c([N+](=O)[O-])cc(C(C)C)cc1[N+](=O)[O-] | 30.1 µM (active) |  |

| SMILES | AC50 | outcome |
| --- | --- | --- |
| Nc1ccc([N+](=O)[O-])cc1Cl |  | inactive |
| CCN(CC)c1ccccc1 |  | inactive |
| CCNc1nc(Cl)nc(NC(C)(C)C)n1 | 20 µM (active) |  |
| CC(C)(C)c1ccc(O)cc1 |  | inactive |
| O=[N+]([O-])c1ccc(Cl)c(Cl)c1 |  | inactive |
| O=C(O)C(F)(OC(F)(F)C(F)(F)C(F)(F)F)C(F)(F)F (stereo not given) |  | inactive |
| N#Cc1cc([N+](=O)[O-])ccc1N |  | inactive |
| CC(O)C(F)(F)C(F)(F)F (stereo not given) |  | inactive |
| c1nc[nH]n1 |  | inactive |
| CCOP(=S)(OCC)SCS(=O)(=O)CC |  | inactive |
| CC(Cc1ccc(OCC(=O)O)cc1)NCC(O)c1csc(C(F)(F)F)n1 (stereo not given) |  | inactive |
| Cc1cccc(N)c1 |  | inactive |
| Cc1c([N+](=O)[O-])cc2c(c1[N+](=O)[O-])C(C)(C)CC2(C)C |  | inactive |
| Cc1ccc(O)cc1C |  | inactive |
| CCOP(=S)(Oc1ccc([N+](=O)[O-])cc1)c1ccccc1 (stereo not given) | 14 µM (active) |  |
| O=C(O)C(F)(F)OC(F)(F)C(F)(F)OC(F)(F)F |  | inactive |
| CCOP(=S)(S)OCC |  | inactive |
| CC(Cl)(Cl)C(=O)O |  | inactive |
| CCCCC(CC)COP(=O)(Oc1ccccc1)Oc1ccccc1 (stereo not given) | 20 µM (active) |  |
